# Measurements: PubChem BioAssay AID1159580 (chemical genetic matrix, 2015)
# In all, about 5,500 compounds went through this assay and about 2,000 (36%) were called active. Not shown: some 18% with an inconclusive outcome. No stated cut-off is given here; in the data, active means normalized growth mostly below about 0.91 (no sharp cut-off); inconclusive means no clear call, values can overlap the other calls; inactive means mostly above about 0.92. This is one part of the list.
# Experiment: chemical genetic growth profiling, strain panel (AID 1159580);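 further: tested at 20 µM; growth read once vehicle control cultures reached saturation at 30 °C; 1 = growth at the plate median or of vehicle wells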
# Settings: S. cerevisiae deletion strains, growth OD
compound,measurement,setting,value
COc1cc(C)c2c(=O)cc(-c3ccccc3)oc2c1,normalized growth,"locus YJL187C, strain SWE1 (second series), stronger effect = lower value",0.954 (inactive)
same,normalized growth,"locus YJL187C, strain SWE1, stronger effect = lower value",0.933 (inactive)
same,normalized growth,"locus YJR043C, strain POL32, stronger effect = lower value",1.03 (inactive)
same,normalized growth,"locus YJR066W, strain TOR1, stronger effect = lower value",0.814 (active)
same,normalized growth,"locus YKL009W, strain mrt4, stronger effect = lower value",0.954 (inactive)
same,normalized growth,"locus YKL068W, stronger effect = lower value",0.966 (inactive)
same,normalized growth,"locus YKL085W, strain MDH1 (second series), stronger effect = lower value",0.965 (inactive)
same,normalized growth,"locus YKL085W, strain MDH1, stronger effect = lower value",0.965 (inactive)
same,normalized growth,"locus YKL160W, strain elf1, stronger effect = lower value",0.884 (active)
same,normalized growth,"locus YKR001C, strain vps1, stronger effect = lower value",0.982 (inactive)
same,normalized growth,"locus YKR026C, strain gcn3, stronger effect = lower value",0.92 (active)
same,normalized growth,"locus YKR091W, strain srl3, stronger effect = lower value",0.934 (inactive)
same,normalized growth,"locus YLL001W, strain dnm1, stronger effect = lower value",0.932 (inactive)
same,normalized growth,"locus YLL026W, stronger effect = lower value",0.944 (inactive)
same,normalized growth,"locus YLL041C, strain sdh2, stronger effect = lower value",0.935 (inactive)
same,normalized growth,"locus YLR027C, strain aat2, stronger effect = lower value",0.917 (active)
same,normalized growth,"locus YLR039C, strain RIC1, stronger effect = lower value",1.08 (inactive)
same,normalized growth,"locus YLR058C, strain SHM2, stronger effect = lower value",0.975 (inactive)
same,normalized growth,"locus YLR102C, strain apc9, stronger effect = lower value",0.974 (inactive)
same,normalized growth,"locus YLR113W, strain HOG1, stronger effect = lower value",0.721 (active)
same,normalized growth,"locus YLR221C, strain rsa3, stronger effect = lower value",0.887 (active)
same,normalized growth,"locus YLR258W, strain gsy2, stronger effect = lower value",0.921 (inactive)
same,normalized growth,"locus YLR262C, strain YPT6 (second series), stronger effect = lower value",0.757 (active)
same,normalized growth,"locus YLR262C, strain YPT6, stronger effect = lower value",1.05 (inactive)
same,normalized growth,"locus YLR268W, strain sec22, stronger effect = lower value",0.958 (inactive)
same,normalized growth,"locus YLR320W, strain mms22, stronger effect = lower value",0.728 (active)
same,normalized growth,"locus YLR330W, strain CHS5, stronger effect = lower value",0.973 (inactive)
same,normalized growth,"locus YLR342W, strain FKS1 (second series), stronger effect = lower value",0.979 (inactive)
same,normalized growth,"locus YLR342W, strain FKS1, stronger effect = lower value",0.901 (active)
same,normalized growth,"locus YLR357W, strain rsc2, stronger effect = lower value",0.87 (inactive)
same,normalized growth,"locus YLR370C, strain arc18, stronger effect = lower value",0.945 (inactive)
same,normalized growth,"locus YLR371W, strain rom2, stronger effect = lower value",0.966 (inactive)
same,normalized growth,"locus YLR384C, strain iki3, stronger effect = lower value",0.925 (inactive)
same,normalized growth,"locus YLR418C, strain cdc73, stronger effect = lower value",0.843 (inactive)
same,normalized growth,"locus YML016C, strain PPZ1, stronger effect = lower value",0.972 (inactive)
same,normalized growth,"locus YML032C, strain rad52, stronger effect = lower value",0.968 (inactive)
same,normalized growth,"locus YML120C, strain ndi1, stronger effect = lower value",0.941 (inactive)
same,normalized growth,"locus YML124C, strain tub3, stronger effect = lower value",0.973 (inactive)
same,normalized growth,"locus YMR058W, strain fet3, stronger effect = lower value",0.917 (inactive)
same,normalized growth,"locus YMR078C, strain ctf18, stronger effect = lower value",0.952 (inactive)
same,normalized growth,"locus YMR125W, strain sto1, stronger effect = lower value",0.929 (inactive)
same,normalized growth,"locus YMR129W, stronger effect = lower value",0.937 (inactive)
same,normalized growth,"locus YMR205C, strain PFK2, stronger effect = lower value",0.791 (active)
same,normalized growth,"locus YMR223W, strain ubp8, stronger effect = lower value",0.967 (inactive)
same,normalized growth,"locus YMR231W, strain pep5, stronger effect = lower value",0.951 (inactive)
same,normalized growth,"locus YMR307W, strain GAS1, stronger effect = lower value",1.23 (inactive)
same,normalized growth,"locus YNL067W, strain RPL9B, stronger effect = lower value",0.964 (inactive)
same,normalized growth,"locus YNL071W, strain lat1, stronger effect = lower value",0.687 (active)
same,normalized growth,"locus YNL183C, strain NPR1, stronger effect = lower value",0.796 (active)
same,normalized growth,"locus YNL209W, strain ssb2, stronger effect = lower value",0.961 (inactive)
same,normalized growth,"locus YNL233W, strain BNI4, stronger effect = lower value",0.952 (inactive)
same,normalized growth,"locus YNL248C, strain rpa49, stronger effect = lower value",0.912 (inactive)
same,normalized growth,"locus YNL250W, strain rad50, stronger effect = lower value",0.953 (inactive)
same,normalized growth,"locus YNL271C, strain bni1, stronger effect = lower value",0.944 (inactive)
same,normalized growth,"locus YNL298W, strain CLA4, stronger effect = lower value",0.953 (inactive)
same,normalized growth,"locus YNL307C, strain MCK1, stronger effect = lower value",0.918 (inactive)
same,normalized growth,"locus YNL322C, strain KRE1 (second series), stronger effect = lower value",0.932 (inactive)
same,normalized growth,"locus YNR049C, strain mso1, stronger effect = lower value",0.924 (inactive)
same,normalized growth,"locus YNR052C, strain pop2, stronger effect = lower value",0.958 (inactive)
same,normalized growth,"locus YOL006C, strain TOP1, stronger effect = lower value",0.686 (inactive)
same,normalized growth,"locus YOL012C, strain htz1",1.23 (inactive)
same,normalized growth,"locus YOL147C, strain pex11, stronger effect = lower value",0.97 (inactive)
same,normalized growth,"locus YOR001W, strain rrp6, stronger effect = lower value",0.932 (inactive)
same,normalized growth,"locus YOR061W, strain CKA2, stronger effect = lower value",0.979 (inactive)
same,normalized growth,"locus YOR069W, strain VPS5, stronger effect = lower value",0.979 (inactive)
same,normalized growth,"locus YOR070C, strain gyp1, stronger effect = lower value",0.93 (inactive)
same,normalized growth,"locus YOR080W, strain dia2, stronger effect = lower value",0.943 (inactive)
same,normalized growth,"locus YOR083W, strain WHI5, stronger effect = lower value",0.907 (inactive)
same,normalized growth,"locus YOR106W, strain vam3, stronger effect = lower value",0.896 (inactive)
same,normalized growth,"locus YOR136W, strain idh2, stronger effect = lower value",0.972 (inactive)
same,normalized growth,"locus YOR144C, strain elg1, stronger effect = lower value",0.968 (inactive)
same,normalized growth,"locus YOR184W, strain ser1, stronger effect = lower value",0.866 (active)
same,normalized growth,"locus YOR231W, strain MKK1, stronger effect = lower value",0.857 (active)
same,normalized growth,"locus YOR265W, strain rbl2, stronger effect = lower value",0.922 (active)
same,normalized growth,"locus YOR270C, strain vph1, stronger effect = lower value",0.701 (active)
same,normalized growth,"locus YOR290C, strain snf2, stronger effect = lower value",0.82 (active)
same,normalized growth,"locus YOR316C, strain cot1, stronger effect = lower value",0.966 (inactive)
same,normalized growth,"locus YPL051W, strain arl3, stronger effect = lower value",0.904 (active)
same,normalized growth,"locus YPL078C, strain atp4, stronger effect = lower value",0.886 (active)
same,normalized growth,"locus YPL106C, strain sse1, stronger effect = lower value",0.852 (inactive)
same,normalized growth,"locus YPL240C, strain hsp82, stronger effect = lower value",0.934 (inactive)
same,normalized growth,"locus YPL256C, strain CLN2, stronger effect = lower value",0.872 (inactive)
same,normalized growth,"locus YPR119W, strain clb2, stronger effect = lower value",0.973 (inactive)
same,normalized growth,"locus YPR141C, strain kar3, stronger effect = lower value",0.954 (inactive)
same,normalized growth,"locus YPR163C, strain tif3, stronger effect = lower value",0.982 (inactive)
same,normalized growth,"locus YPR167C, strain met16, stronger effect = lower value",0.958 (inactive)
same,normalized growth,"strain wtn01, stronger effect = lower value",0.968 (inactive)
